Measurements: PubChem BioAssay (NCI)
Compounds without any hit were thinned out: in the full panel of roughly 83,000, 20% have a hit.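 In brief: 96-well plates, 48 h treatment, single concentration, percent growth endpoint.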 Active and inactive are the calls of the source. Rule for the calls: active = growth percent below 10; inactive = the rest.

Tests used:
Assay in all cases: NCI-60 one-dose screen, 48 h (100 = growth as untreated, 0 = no growth, -100 = all killed)
Details in all cases: 10 µM unless noted
NCI-H23 lung = test system: NCI-H23 lung
NCI-H226 lung = test system: NCI-H226 lung
NCI-H322M lung = test system: NCI-H322M lung
HOP-62 NSCLC = test system: HOP-62 NSCLC
NCI-H460 lung = test system: NCI-H460 lung
HOP-92 NSCLC = test system: HOP-92 NSCLC
NCI-H522 lung = test system: NCI-H522 lung
A549/ATCC NSCLC = test system: A549/ATCC NSCLC
786-0 renal = test system: 786-0 renal
COLO 205 colon = test system: COLO 205 colon
DU-145 prostate = test system: DU-145 prostate
K-562 leukemia = test system: K-562 leukemia
MALME-3M melanoma = test system: MALME-3M melanoma
MDA-MB-231 breast = test system: MDA-MB-231 breast
RXF 393 renal = test system: RXF 393 renal
SF-268 CNS = test system: SF-268 CNS
SF-295 CNS = test system: SF-295 CNS
SF-539 CNS = test system: SF-539 CNS
UACC-257 melanoma = test system: UACC-257 melanoma
M14 melanoma = test system: M14 melanoma

Measured: growth

Cn1cc(-c2nc3c(F)cc4[nH]ncc4c3c3c2CCCC3)c(C(F)F)n1
inactive: NCI-H23 lung 66.9% | NCI-H226 lung 62.2% | NCI-H322M lung 66.2% | HOP-62 NSCLC 57.3% | NCI-H460 lung 62.3% | NCI-H522 lung 26.9% | A549/ATCC NSCLC 58.1% | 786-0 renal 63.9% | COLO 205 colon 89.4% | DU-145 prostate 78.7% | K-562 leukemia 26% | MALME-3M melanoma 77.1% | MDA-MB-231 breast 60.2% | RXF 393 renal 55% | SF-268 CNS 61.7% | SF-295 CNS 64.7% | SF-539 CNS 62.3% | UACC-257 melanoma 90.5% | M14 melanoma 53.4%
active: HOP-92 NSCLC 8.14%

N#Cc1ccccc1OCC(=O)Nc1nc2c(s1)COc1ccccc1-2
inactive: NCI-H23 lung 99.3% | NCI-H226 lung 93.2% | NCI-H322M lung 102% | HOP-62 NSCLC 105% | NCI-H460 lung 107% | HOP-92 NSCLC 106% | NCI-H522 lung 103% | A549/ATCC NSCLC 98.9% | 786-0 renal 102% | COLO 205 colon 105% | DU-145 prostate 114% | K-562 leukemia 104% | MALME-3M melanoma 107% | MDA-MB-231 breast 102% | RXF 393 renal 101% | SF-268 CNS 104% | SF-295 CNS 79.5% | SF-539 CNS 101% | UACC-257 melanoma 112% | M14 melanoma 105%

CC1=CC=C(NC(=O)/C=C/c2ccccc2)CC1Nc1nccc(-c2cccnc2)n1 (stereo not given)
active: RXF 393 renal 0.475% | UACC-257 melanoma 8.14%
inactive: NCI-H23 lung 69% | NCI-H226 lung 66% | NCI-H322M lung 67.2% | HOP-62 NSCLC 54.8% | NCI-H460 lung 66.9% | HOP-92 NSCLC 60.3% | NCI-H522 lung 69% | A549/ATCC NSCLC 42.4% | 786-0 renal 15.9% | COLO 205 colon 26.7% | DU-145 prostate 30.9% | K-562 leukemia 10.2% | MALME-3M melanoma 45.2% | MDA-MB-231 breast 51.5% | SF-268 CNS 54% | SF-295 CNS 44.1% | SF-539 CNS 14% | M14 melanoma 23.7%

CCCCCCNC(=O)Oc1ccc(/C(=C(/CC)Cc2ccccc2)c2ccc(OCCCN(C)C)cc2)cc1
active: K-562 leukemia 7.11%
inactive: NCI-H23 lung 79% | NCI-H226 lung 95.5% | NCI-H322M lung 89.3% | HOP-62 NSCLC 83.2% | NCI-H460 lung 40.2% | HOP-92 NSCLC 54.3% | NCI-H522 lung 89% | A549/ATCC NSCLC 71.6% | 786-0 renal 68.8% | COLO 205 colon 65.6% | DU-145 prostate 89.4% | MALME-3M melanoma 83.3% | MDA-MB-231 breast 67.5% | RXF 393 renal 80.3% | SF-268 CNS 80.8% | SF-295 CNS 116% | SF-539 CNS 99.1% | UACC-257 melanoma 80.8% | M14 melanoma 85.2%

COC(=O)/C=C1/SC(N2N=C(c3cccs3)CC2c2ccc(F)cc2)=NC1=O (stereo not given)
active: K-562 leukemia 5.16%
inactive: NCI-H23 lung 82.2% | NCI-H226 lung 84% | NCI-H322M lung 93% | HOP-62 NSCLC 85.2% | NCI-H460 lung 24.4% | HOP-92 NSCLC 77.1% | NCI-H522 lung 24.3% | A549/ATCC NSCLC 90.7% | 786-0 renal 85.3% | COLO 205 colon 21.8% | DU-145 prostate 31% | MALME-3M melanoma 79.7% | MDA-MB-231 breast 35% | RXF 393 renal 48.7% | SF-268 CNS 32.4% | SF-295 CNS 91.4% | SF-539 CNS 91.6% | UACC-257 melanoma 84.4% | M14 melanoma 50.8%

CN1CCN(CCNC(=O)c2cccc(CN3c4cccc5c4C(=Cc4cccnc43)N(C)C5=O)c2)CC1
inactive: NCI-H23 lung 59.5% | NCI-H226 lung 45% | NCI-H322M lung 41.4% | HOP-62 NSCLC 24.7% | NCI-H460 lung 48.3% | HOP-92 NSCLC 19.3% | NCI-H522 lung 14.1% | A549/ATCC NSCLC 33.9% | 786-0 renal 49.6% | COLO 205 colon 19.8% | DU-145 prostate 68.1% | K-562 leukemia 30% | MALME-3M melanoma 49.3% | MDA-MB-231 breast 31.7% | RXF 393 renal 26.6% | SF-268 CNS 59.3% | SF-295 CNS 42.5% | SF-539 CNS 33.5% | UACC-257 melanoma 50% | M14 melanoma 45.4%

Cn1c(=O)c2c(nc(Nc3cc(=O)[nH]c(=O)[nH]3)n2Cc2ccccc2)n(C)c1=O
active: NCI-H460 lung 2.91% | NCI-H522 lung 4.24% | COLO 205 colon -2.38% | DU-145 prostate 2.17%
inactive: NCI-H23 lung 91.5% | NCI-H226 lung 86.6% | NCI-H322M lung 97.9% | HOP-62 NSCLC 20.6% | HOP-92 NSCLC 80.5% | A549/ATCC NSCLC 12.3% | 786-0 renal 102% | K-562 leukemia 87.5% | MALME-3M melanoma 103% | MDA-MB-231 breast 99.7% | RXF 393 renal 81.7% | SF-268 CNS 24.9% | SF-295 CNS 101% | SF-539 CNS 94.2% | UACC-257 melanoma 47.3% | M14 melanoma 91.8%
